Where “and” joins values, the source holds several entries; their conditions need not be identical. Equal values may be shown once. Records with an inconclusive call do not appear. Where a structure was tested more than once in an assay, its records may differ in their call. Calls of active or inactive are those of the source. Unless noted, the call rests on the fitted dose curve; in most records, active means well fitted curve in the direction sought with a large enough effect in the repeat runs; inconclusive means weak or mixed curves; inactive means no such curve, though single readings can be large; an effect the other way counts as inactive or inconclusive.
Assays:
[1] = qHTS assay to identify small molecule antagonists of the estrogen related receptor (ERR) signaling pathway from Tox21 library - cell viability counter screen (AID 1224834); further: nearly all actives have a fitted effect of over 30% in size
How it was run: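 Viability readout (CellTiter-Fluor fluorescence, 30 min at 37 C) multiplexed with the ERR assay; cells treated 17.5 h at 37 C with compounds delivered in DMSO.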

[2] = target: Luciferin 4-monooxygenase (Photinus pyralis) (UniProt P08659); assay: qHTS assay to identify small molecule inhibitors of firefly luciferase (AID 1224835); further: nearly all actives have a fitted effect of over 25% in size; further: potency means the concentration at half of the fitted maximal effect
Sequence of Luciferin 4-monooxygenase (Photinus pyralis) (P08659 whole entry, looked up): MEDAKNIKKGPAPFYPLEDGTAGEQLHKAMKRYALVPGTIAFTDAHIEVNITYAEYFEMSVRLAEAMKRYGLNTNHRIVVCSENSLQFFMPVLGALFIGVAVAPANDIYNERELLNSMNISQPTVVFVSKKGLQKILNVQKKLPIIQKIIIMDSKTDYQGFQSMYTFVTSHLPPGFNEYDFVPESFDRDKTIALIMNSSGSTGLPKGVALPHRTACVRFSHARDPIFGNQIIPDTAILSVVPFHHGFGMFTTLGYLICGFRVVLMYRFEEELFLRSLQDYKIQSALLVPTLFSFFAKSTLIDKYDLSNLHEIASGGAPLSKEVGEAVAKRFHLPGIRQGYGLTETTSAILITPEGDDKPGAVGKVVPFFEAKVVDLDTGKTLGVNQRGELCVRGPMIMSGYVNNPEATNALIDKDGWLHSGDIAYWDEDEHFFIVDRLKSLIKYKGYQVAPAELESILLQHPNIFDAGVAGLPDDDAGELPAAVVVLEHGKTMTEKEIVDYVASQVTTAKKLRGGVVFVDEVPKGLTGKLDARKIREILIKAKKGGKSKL
How it was run: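 Inhibition of purified Photinus luciferase is measured by luminescence. Substrate levels (D-luciferin, ATP) sit at their KM values. Each compound is tested in a concentration series.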

[3] = qHTS assay to identify small molecule agonists of the constitutive androstane receptor (CAR) signaling pathway - cell viability counter screen (AID 1224836); further: series mostly up to about 92 µM; nearly all actives have a fitted effect of over 45% in size
How it was run: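 Double-stable HepG2 hepatoma cells (hCAR plus CYP2B6-2.2kb) are treated for 23 h at 37 C with test compounds in 15-point concentration series. PK11195 at 0.75 uM final is co-added. Cell viability is quantified by CellTiter-Fluor.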

[4] = qHTS assay to identify small molecule antagonists of the estrogen related receptor signaling pathway with the pleiotropic PPARgamma coactivator (PGC) from Tox21 10K library - cell viability counter screen (AID 1224840; active means well fitted cell-killing curve with a large enough effect in the repeat runs, not every such curve was filed as active; further: nearly all actives have a fitted effect of over 40% in size)
How it was run: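 Compounds in DMSO, alongside positive and negative controls, were pinned onto PGC/ERR cells (2,000 per well). Exposure lasted 17.5 hours at 37 C, followed by a 30-minute CellTiter-Fluor incubation and fluorescence reading.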

[5] = qHTS assay to identify small molecule antagonists of the estrogen related receptor signaling pathway with the pleiotropic PPARgamma coactivator (PGC) from Tox21 10K library (AID 1224841; call rule not given here; further: series mostly up to about 92 µM; actives are mostly falling curves and most rising ones were filed inactive; nearly all actives have a fitted effect of over 50% in size)
How it was run: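 Compound exposure ran 18 hours at 37 C in PGC/ERR cells (2,000/well) that had first rested 6 hours in a 37 C/5% CO2 incubator. Luciferase activity was then detected with One-Glo after a 30-minute room-temperature step.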

[6] = qHTS assay to identify small molecule agonists of the estrogen related receptor signaling pathway with the pleiotropic PPARgamma coactivator (PGC) from Tox21 10K library (AID 1224842); further: nearly all actives have a fitted effect of over 15% in size
How it was run: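 Luminescence from One-Glo (30 min, room temperature) measured after PGC/ERR cells had 18 h at 37 C with pinned compound (23 nL in DMSO). Cells had been seeded at 2,000 per well and pre-incubated 6 h.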

[7] = target: Thyrotropin receptor (Homo sapiens) (UniProt P16473); assay: qHTS assay to identify small molecule agonists of the thyroid stimulating hormone receptor (TSHR) signaling pathway (AID 1224843; calls by dose curve; further: nearly all actives have a fitted effect of over 45% in size; further: potency means the concentration at half of the fitted maximal effect)
Sequence of Thyrotropin receptor (Homo sapiens) (P16473 whole entry, looked up): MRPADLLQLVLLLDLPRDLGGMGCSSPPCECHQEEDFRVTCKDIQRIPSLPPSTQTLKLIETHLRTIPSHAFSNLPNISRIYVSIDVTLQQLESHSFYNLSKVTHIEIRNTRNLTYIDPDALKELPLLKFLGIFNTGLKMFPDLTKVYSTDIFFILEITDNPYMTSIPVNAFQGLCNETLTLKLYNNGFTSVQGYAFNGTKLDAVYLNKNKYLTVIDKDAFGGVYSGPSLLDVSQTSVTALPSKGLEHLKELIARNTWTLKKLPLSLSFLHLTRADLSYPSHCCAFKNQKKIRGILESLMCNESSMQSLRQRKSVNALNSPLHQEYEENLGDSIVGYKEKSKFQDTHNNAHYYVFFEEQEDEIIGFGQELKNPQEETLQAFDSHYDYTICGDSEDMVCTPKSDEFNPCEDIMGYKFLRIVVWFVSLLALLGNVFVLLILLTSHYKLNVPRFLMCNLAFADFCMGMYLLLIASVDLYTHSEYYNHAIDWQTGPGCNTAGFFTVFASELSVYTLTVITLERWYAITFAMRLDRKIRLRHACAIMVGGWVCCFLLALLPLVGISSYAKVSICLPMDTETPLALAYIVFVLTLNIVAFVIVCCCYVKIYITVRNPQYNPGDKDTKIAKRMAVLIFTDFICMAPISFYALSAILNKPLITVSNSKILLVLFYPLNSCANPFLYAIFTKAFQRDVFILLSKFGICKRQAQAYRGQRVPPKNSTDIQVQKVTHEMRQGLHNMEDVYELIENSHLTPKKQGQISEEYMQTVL
How it was run: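 HEK293 cells stably bearing the thyrotropin receptor were plated at 800 cells/well and challenged with compound (30 min, RT). Accumulated cAMP was quantified via cAMP-d2 competing for cryptate-tagged antibody.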

[8] = qHTS assay to identify small molecule agonists of the hypoxia (HIF-1) signaling pathway - cell viability counter screen (AID 1224844; calls by dose curve; further: nearly all actives have a fitted effect of over 50% in size)
How it was run: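 Luminescent ATP content (CellTiter-Glo, 30 min, room temperature) served as the viability measure in HRE-bla ME-180 cells exposed to compounds for 17 hrs in low-serum medium (0.5% dialyzed FBS).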

[9] = qHTS assay to identify small molecule agonists of H2AX (AID 1224845; active means well fitted activation curve with a large enough effect in the signal ratio in the repeat runs, not every such curve was filed as active; the % refers to the signal ratio)
How it was run: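 Phospho-H2AX Ser139 measured by HTRF (ex 320 nm; em 665 and 620 nm) after 24 hr antibody incubation. Compounds, 15 concentrations, 0.76% DMSO, were applied to CHO-K1 cells for 3hr at 37C before lysis.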

[10] = qHTS assay to identify small molecule agonists of the hypoxia (HIF-1) signaling pathway (AID 1224846; active means well fitted activation curve with a large enough effect in the signal ratio in the repeat runs, not every such curve was filed as active; the % refers to the signal ratio)
How it was run: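 Measured by blue/green FRET after loading CCF4-AM: beta-lactamase expressed from a hypoxia response element in ME-180 cells. Test agents were delivered in DMSO and left 17 hrs; cells had been plated 5 hrs earlier in low-serum (0.5% dialyzed FBS) medium.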

[11] = qHTS assay to identify small molecule agonists of H2AX - cell viability counter screen (AID 1224847; calls by dose curve;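 further: wild-type CHO-K1 cells; top concentration of the series differs between compounds; nearly all actives have a fitted effect of over 30% in size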)
How it was run: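 For this counter screen, overnight-attached CHO-K1 cells received test compounds (15 concentrations, 0.76% DMSO final); 3 hr later at 37C, CellTiter-Glo reagent was added and luminescence recorded after 30 min at room temperature.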

[12] = qHTS assay to identify small molecule antagonists of the estrogen related receptor (ERR) signaling pathway from Tox21 library (AID 1224848); further: nearly all actives have a fitted effect of over 50% in size
How it was run: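 Reading was by luminescence 30 min after ONE-Glo addition. Before that, ERR cells at 2,000 per well had rested 6 h at 37 C/5% CO2 and then received pin-tooled compounds in DMSO for 18 h at 37 C.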

[13] = qHTS RealTime-Glo MT Cell Viability Assay in HepG2 cells - 24 hour (AID 1224867); further: nearly all actives have a fitted effect of over 50% in size
How it was run: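 Luminescence read-out: viable HepG2 cells reduce a prosubstrate to a NanoLuc substrate, giving a signal proportional to live cell number. Reads taken at 0, 8, 16, 24, 32 and 40 h of compound exposure at 37 C.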

[14] = qHTS RealTime-Glo MT Cell Viability Assay in HEK293 cells - 32 hour (AID 1224868); further: nearly all actives have a fitted effect of over 50% in size; further: potency means the concentration at half of the fitted maximal effect
How it was run: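 Nonlytic real-time viability readout: viable cells convert prosubstrate to NanoLuc substrate, giving luminescence proportional to live cell number. HEK293, 600 cells/well, compound added after 5 h, continuous culture at 37 C.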

[15] = A CellTox Green Cytotoxicity Assay to monitor cytotoxicity in HEK293 cells - 0 hour (AID 1224869); further: nearly all actives have a fitted effect of over 50% in size
How it was run: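 Each value comes from one timepoint of a single continuous run in which HEK293 cells with CellTox Green were exposed to compound for up to 40 h at 37 C, dye fluorescence rising with cell death.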

[16] = qHTS RealTime-Glo MT Cell Viability Assay in HepG2 cells - 40 hour (AID 1224870); further: nearly all actives have a fitted effect of over 50% in size
How it was run: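 Real-time viability: cells seeded at 600 per well together with NanoLuc and cell-permeant prosubstrate, compounds added after 5 h incubation. Luminescence tracked at 0, 8, 16, 24, 32 and 40 h of exposure.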

[17] = qHTS assay to identify small molecule antagonists of the constitutive androstane receptor (CAR) signaling pathway - cell viability counter screen (AID 1224837); further: series mostly up to about 92 µM; nearly all actives have a fitted effect of over 45% in size
How it was run: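 Fluorescence from CellTiter-Fluor served as the viability signal. Human hepatoma HepG2 cells stably bearing hCAR and CYP2B6-2.2kb received compound plus CITCO (50 nM final) for 23 hr.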

[18] = target: Nuclear receptor subfamily 1 group I member 3 (Homo sapiens) (UniProt Q14994); assay: qHTS assay to identify small molecule antagonists of the constitutive androstane receptor (CAR) signaling pathway (AID 1224838);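 further: HepG2 cells stably expressing hCAR with CYP2B6 luciferase reporter stimulated by CITCO; nearly all actives have a fitted effect of over 40% in size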
Sequence of Nuclear receptor subfamily 1 group I member 3 (Homo sapiens) (Q14994 whole entry, looked up): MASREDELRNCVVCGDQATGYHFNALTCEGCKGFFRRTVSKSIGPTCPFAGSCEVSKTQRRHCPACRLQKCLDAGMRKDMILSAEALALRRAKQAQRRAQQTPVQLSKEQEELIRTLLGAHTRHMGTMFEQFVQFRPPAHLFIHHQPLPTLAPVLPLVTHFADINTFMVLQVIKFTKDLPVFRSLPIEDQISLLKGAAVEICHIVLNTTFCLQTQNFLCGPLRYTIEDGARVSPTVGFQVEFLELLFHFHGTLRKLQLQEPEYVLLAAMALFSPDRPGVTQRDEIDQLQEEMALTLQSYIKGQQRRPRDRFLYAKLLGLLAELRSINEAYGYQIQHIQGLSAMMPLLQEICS
How it was run: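 Quantitative HTS in double-stable HepG2-CYP2B6-hCAR cells. After 4 h plating, cells get compound (15 concentrations) and CITCO at 50 nM final, incubate 24 h at 37 C, then ONE-Glo luminescence is read.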

[19] = target: Nuclear receptor subfamily 1 group I member 3 (Homo sapiens) (UniProt Q14994); assay: qHTS assay to identify small molecule agonists of the constitutive androstane receptor (CAR) signaling pathway (AID 1224839); further: nearly all actives have a fitted effect of over 15% in size; further: potency means the concentration at half of the fitted maximal effect;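 on activation: HepG2 cells stably carrying human CAR and a CYP2B6 luciferase reporter; series mostly up to about 92 µM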
How it was run: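 Readout: firefly luciferase luminescence via ONE-Glo. System: HepG2 double-stable for hCAR and CYP2B6-2.2kb. Conditions: 15-point compound titration, PK11195 at 0.75 uM final, 24 h incubation.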

Measured: Potency

COC(=O)C1CCC(C(=O)OC)CC1 (stereo not drawn)
inactive: [1] | [2] | [3] | [4] | [5] | [6] | [7] | [8] | [9] | [10] | [11] | [12] | [13] | [14] | [15] | [16]

COCCOCCOC
inactive: [1] | [2] | [17] | [18] | [19] | [4] | [7] | [8] | [9] | [10] | [11] | [13] | [14] | [15] | [16]

Cc1cccc2ccccc12
inactive: [1] | [2] | [17] | [18] | [19] | [4] | [5] | [6] | [7] | [8] | [9] | [10] | [11] | [12] | [13] | [14] | [16]

OC[C@@H](O)[C@@H](O)[C@H](O)[C@H](O)CO
inactive: [1] | [2] | [17] | [4] | [5] | [6] | [7] | [8] | [9] | [10] | [11] | [12] | [13] | [14] | [15] | [16]

CC(C)(C)CC(C)(C)c1ccc(O)c(-n2nc3ccccc3n2)c1
49.7 µM (active) and inactive: [14]
active: [7] 27.7 µM and 15.4 µM
inactive: [1] | [2] | [3] | [18] | [4] | [8] | [9] | [10] | [11] | [13] | [16]
27.7 µM (active) and inactive: [19]

CC1(C)O[C@@H]2[C@@H](CO[C@@]3(COS(N)(=O)=O)OC(C)(C)O[C@@H]23)O1
inactive: [1] | [2] | [17] | [18] | [19] | [4] | [5] | [6] | [7] | [8] | [9] | [10] | [11] | [12] | [13] | [14] | [15] | [16]

O=C(OCc1ccccc1)c1ccccc1
active: [2] 14.2 µM and 11.2 µM and 9.77 µM
inactive: [1] | [3] | [18] | [4] | [5] | [6] | [7] | [8] | [9] | [10] | [11] | [12] | [13] | [14] | [15] | [16]

N[C@@H](Cc1c[nH]c2ccc(O)cc12)C(=O)O
inactive: [1] | [3] | [18] | [19] | [4] | [7] | [8] | [9] | [10] | [11] | [13] | [14] | [15] | [16]
34.6 µM (active) and inactive: [2]

From PubChem BioAssay (Tox21)
